From PubChem BioAssay (NCATS) come the findings set out here.

Assay [1] can be described thus: qHTS profiling for inhibitors of Plasmodium falciparum proliferation (AID 504749).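 For activity, negative = inhibition: 0% = DMSO vehicle and full inhibition = artemisinin control.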 Note: nearly all actives have a fitted effect of over 60% in size. The settings on record: P. falciparum in erythrocytes, SYBR Green DNA, 72 h. The gist of the method: (§1)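 Each compound contacts P. falciparum-infected red blood cells for 72 h at 37 C; lysis buffer (Tris, EDTA, saponin, Triton X, SYBR Green I) is added and fluorescence measured next morning; values normalized to controls.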
For orientation: qHTS replaces the single test concentration by a dilution series.

In the next assay the test system is 3D7. The assay is described as above. To be noted: P. falciparum in erythrocytes, SYBR Green DNA, 72 h; series mostly up to 28.7 µM. The gist of the method:
as §1

The test system of a further assay is 7G8. The description is as above. The settings on record: P. falciparum in erythrocytes, SYBR Green DNA, 72 h; series mostly up to 28.7 µM. Summed up:
as §1

A further assay relates to AA1029. The assay is described as above. The settings on record: P. falciparum in erythrocytes, SYBR Green DNA, 72 h; series mostly up to 28.7 µM. Summed up:
as §1

For a further assay, the system named is AS120. The assay is described as above. To be noted: P. falciparum in erythrocytes, SYBR Green DNA, 72 h; series mostly up to 28.7 µM. The gist of the method: as §1
For the next assay, the system named is ATS189. Described as above. The settings on record: P. falciparum in erythrocytes, SYBR Green DNA, 72 h; series mostly up to 28.7 µM. Summed up:
as §1

The test system of a further assay is ATS95. The assay is described as above. To be noted: P. falciparum in erythrocytes, SYBR Green DNA, 72 h; series mostly up to 28.7 µM. The gist of the method:
as §1

A further assay concerns C2A. Described as above. To be noted: P. falciparum in erythrocytes, SYBR Green DNA, 72 h; series mostly up to 28.7 µM. Summed up:
as §1

The next assay concerns CP185. The assay is described as above. The settings on record: P. falciparum in erythrocytes, SYBR Green DNA, 72 h; series mostly up to 28.7 µM. The gist of the method:
as §1

For the next assay, the system named is CP191. The description is as above. The settings on record: P. falciparum in erythrocytes, SYBR Green DNA, 72 h; series mostly up to 28.7 µM. Summed up: as §1
A further assay has as its system CP192. The description is as above. The settings on record: P. falciparum in erythrocytes, SYBR Green DNA, 72 h; series mostly up to 28.7 µM. The gist of the method: as §1
A further assay deals with CP194. The description is as above. The settings on record: P. falciparum in erythrocytes, SYBR Green DNA, 72 h; series mostly up to 28.7 µM. The gist of the method: as §1
Another assay has as its system CP201. Described as above. To be noted: P. falciparum in erythrocytes, SYBR Green DNA, 72 h; series mostly up to 28.7 µM. The gist of the method:
as §1

A further assay relates to CP211. The description is as above. The settings on record: P. falciparum in erythrocytes, SYBR Green DNA, 72 h; series mostly up to 28.7 µM. The gist of the method: as §1
A further assay has as its system CP215. The description is as above. The settings on record: P. falciparum in erythrocytes, SYBR Green DNA, 72 h; series mostly up to 28.7 µM. The gist of the method: as §1
A further assay relates to CP217. Described as above. The settings on record: P. falciparum in erythrocytes, SYBR Green DNA, 72 h; series mostly up to 28.7 µM. Summed up: as §1
The test system of the next assay is CP203. The description is as above. To be noted: P. falciparum in erythrocytes, SYBR Green DNA, 72 h; series mostly up to 28.7 µM. The gist of the method: as §1
The mark [2] stands for this setting: at 28.7 µM (top of the series), parasite line A.
Setting [3] is: at 28.7 µM (top of the series), parasite line B.
Setting [4] is: at 12.8 µM (top of the series), parasite line A.
[5] abbreviates: at 12.8 µM (top of the series), parasite line B.

Inconclusive results are not listed. A number with no mark means an inactive call. Activity calls are given as the source filed them. Calls come from the whole dose curve; as a rule, active = well fitted inhibition curve with a large enough effect; inconclusive = small, poorly fitted or top-dose-only effect; inactive = flat fitted curve, though single readings scatter.
Potency is the fitted concentration of half-maximal effect.

Regarding `CCC(=O)Nc1ccc(O)cc1`, the activity, negative = inhibition in assay [1] (setting [2]) is 11.9%; in assay [1] (setting [3]), -3.83%. Moreover, the Potency result in the assay on 3D7, in the assay with 7G8, in the assay on AA1029, with AS120, in the assay with ATS189 and in the assay with ATS95 was “inactive” each time. The Potency entry in the assay with C2A, in the assay with CP185, in the assay with CP191, in the assay on CP192, in the assay with CP194 and in the assay with CP201 was “inactive” each time. The Potency entry with CP211, in the assay on CP215 and in the assay with CP217 was “inactive” throughout.

As for `NCC(=O)CCC(=O)O`, the activity, negative = inhibition in assay [1] (setting [2]) was 2.38%; in assay [1] (setting [3]), -2.04%. For the same compound, the Potency entry in the assay on 3D7, in the assay with 7G8, in the assay with AA1029, in the assay with AS120, with ATS189 and with ATS95 was “inactive” each time. The Potency result in the assay on C2A, with CP185, in the assay on CP191, in the assay on CP192, with CP194 and in the assay with CP201 was “inactive” each time. The Potency entry with CP211, in the assay with CP215 and in the assay on CP217 was “inactive” throughout.

Regarding `Nc1ccc(S(=O)(=O)Nc2nccs2)cc1`, the results for the activity, negative = inhibition in assay [1] (setting [2]) and in [1] (setting [3]) were 1.04% and -2.23%, respectively. The Potency entry in the assay with 3D7, with 7G8, in the assay on AA1029, in the assay on AS120, in the assay on ATS189 and with ATS95 was “inactive” in each case. Besides, the Potency result in the assay with C2A, with CP185, in the assay on CP191, in the assay on CP192, in the assay with CP194 and in the assay with CP201 was “inactive” throughout. The Potency result in the assay with CP211, in the assay with CP215 and in the assay on CP217 was “inactive” in each case.

As to `Cc1cc2c(cc1S(N)(=O)=O)S(=O)(=O)CCC2`, the activity, negative = inhibition in [1] (setting [4]) was -1.89%; in assay [1] (setting [5]), 2.51%. Besides, the Potency result in the assay with 3D7, with 7G8, in the assay on AA1029, with AS120, in the assay on ATS189 and in the assay with C2A was “inactive” in each case. Further, the Potency result in the assay with CP185, in the assay with CP191, in the assay with CP192, with CP194, in the assay on CP201 and with CP203 was “inactive” each time. Moreover, the Potency entry in the assay on CP211, in the assay on CP215 and with CP217 was “inactive” in each case.

In the case of `CN1CCN(C2Cc3ccccc3Sc3ccc(Cl)cc32)CC1` (stereo not drawn), the activity, negative = inhibition is -18.4% in assay [1] (setting [2]) and -6.83% in [1] (setting [3]). In addition, the Potency result in the assay with 3D7, in the assay with ATS189, with ATS95, in the assay on C2A, in the assay with CP185 and in the assay with CP191 was “inactive” in each case. In addition, the Potency result with CP192, in the assay on CP201 and with CP211 was “inactive” in each case. In addition, the Potency in the assay with 7G8 is 8.91 µM (active).

For the compound `O=C(O)c1ccccn1`, the activity, negative = inhibition in assay [1] (setting [2]) was 0.929%; in assay [1] (setting [3]) it was -26.4%. Besides, the Potency result in the assay on 3D7, with 7G8, with AA1029, in the assay on AS120, with ATS189 and in the assay with ATS95 was “inactive” each time. Moreover, the Potency entry in the assay with C2A, in the assay with CP185, with CP191, in the assay with CP192, in the assay with CP194 and with CP201 was “inactive” in each case. Moreover, the Potency entry in the assay on CP211 and in the assay on CP217 was “inactive” throughout.

`COc1cc(C)c(Cc2cnc(N)nc2N)cc1OC`: the figures for the Potency (in [1] (parasite line A); in [1] (parasite line B); with 3D7) were 4.47 µM (active), 11.2 µM (active) and 11.2 µM (active), respectively. Besides, the Potency entry in the assay on 7G8, in the assay with AA1029, with AS120, in the assay on ATS189, in the assay on ATS95 and in the assay with C2A was “inactive” throughout. In addition, the Potency entry in the assay with CP185, in the assay on CP191, with CP192, in the assay with CP194, in the assay with CP201 and in the assay with CP211 was “inactive” each time. Further, the Potency entry in the assay on CP215 and in the assay with CP217 was “inactive” each time.

As for `O=Cc1ccccc1C=O`, the activity, negative = inhibition was -1.21% in assay [1] (setting [2]) and 5.64% in [1] (setting [3]). Further, the Potency entry in the assay on 3D7, with 7G8, in the assay on AA1029, in the assay with AS120, in the assay on ATS189 and in the assay with ATS95 was “inactive” each time. Also, the Potency result in the assay with C2A, in the assay with CP185, with CP191, with CP192, in the assay on CP194 and with CP201 was “inactive” in each case. Besides, the Potency result in the assay with CP211 and with CP217 was “inactive” in each case.

`C[C@@H]1CN(c2c(F)c(F)c3c(=O)c(C(=O)O)cn(C4CC4)c3c2F)C[C@H](C)N1`: the activity, negative = inhibition is 9.49% in assay [1] (setting [2]) and 3.41% in assay [1] (setting [3]). Also, the Potency entry in the assay on 3D7, in the assay with 7G8, in the assay with AA1029, with AS120, in the assay with ATS189 and with ATS95 was “inactive” each time. Also, the Potency result in the assay with C2A, in the assay with CP185, in the assay on CP191, in the assay on CP192, in the assay on CP194 and in the assay on CP201 was “inactive” in each case. Also, the Potency entry in the assay with CP211, in the assay on CP215 and in the assay with CP217 was “inactive” each time.

Regarding `Oc1cccc(O)c1`, the figures for the activity, negative = inhibition in assay [1] (setting [2]) and in assay [1] (setting [3]) were 9.04% and 15.9%, respectively. The Potency entry in the assay on 3D7, with 7G8, in the assay on AA1029, in the assay on AS120, with ATS189 and with ATS95 was “inactive” throughout. The Potency result in the assay with C2A, with CP185, with CP191, with CP192, in the assay on CP194 and in the assay on CP201 was “inactive” in each case. In addition, the Potency entry with CP211, with CP215 and in the assay on CP217 was “inactive” throughout.

As for `O=c1cc[nH]c(=S)[nH]1`, the figures for the activity, negative = inhibition in [1] (setting [2]) and in [1] (setting [3]) were 1.45% and 6.46%, respectively. Moreover, the Potency entry in the assay on 3D7, in the assay with 7G8, in the assay with AA1029, with AS120, with ATS189 and in the assay with ATS95 was “inactive” throughout. Moreover, the Potency result with C2A, with CP185, in the assay on CP191, in the assay on CP192, in the assay on CP194 and with CP201 was “inactive” in each case. Moreover, the Potency result in the assay on CP211 and in the assay with CP217 was “inactive” each time.

With `CCOC(=O)[C@H](CCc1ccccc1)N[C@@H](C)C(=O)N1C(=O)N(C)C[C@H]1C(=O)O`, the values for the activity, negative = inhibition in [1] (setting [2]) and in [1] (setting [3]) were 8.56% and 16.1%, respectively. Besides, the Potency entry in the assay on 3D7, in the assay on 7G8, in the assay on AA1029, with AS120, in the assay with ATS189 and in the assay on ATS95 was “inactive” in each case. Moreover, the Potency result with C2A, with CP185, in the assay on CP191, with CP192, in the assay on CP194 and in the assay on CP201 was “inactive” in each case. Further, the Potency result in the assay on CP211, in the assay on CP215 and with CP217 was “inactive” throughout.

Take `COc1ccc2c(c1)C(=O)N(CCc1ccc(S(=O)(=O)NC(=O)NC3CCCCC3)cc1)C(=O)C2(C)C`: the values for the activity, negative = inhibition in assay [1] (setting [4]) and in [1] (setting [5]) were 4.32% and -5.51%, respectively. Besides, the Potency result in the assay on 3D7, with 7G8, with AA1029, in the assay with AS120, with ATS189 and in the assay on ATS95 was “inactive” throughout. Also, the Potency entry in the assay on C2A, with CP185, with CP191, in the assay with CP192, in the assay on CP194 and in the assay on CP201 was “inactive” in each case. Besides, the Potency entry in the assay with CP211, in the assay with CP215 and in the assay on CP217 was “inactive” each time.
